# Laboratory results as given in PMC5540273 (PLoS ONE, 2017).
# Tests used:
# Settings in all cases: concentration: 1 μM, replicates: in singlicate; n = 1
# MEK5 = test system: T1, MEK5
# T1 construct: gene MAP2K5
# MEK6 = test system: T2, MEK6
# T2 construct: gene MAP2K6
# MELK = test system: MELK
# MERTK = test system: MERTK
# MET = test system: MET
# MINK = test system: T3, MINK
# T3 construct: gene MINK1
# MKK7 = test system: MKK7
# MKNK1 = test system: MKNK1
# MKNK2 = test system: MKNK2
# MLCK = test system: T4, MLCK
# T4 construct: gene MYLK3
# 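Note: KINOMEscan kinase panel screen.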
Structure (SMILES),%Inh (MEK5) [%],%Inh (MEK6) [%],%Inh (MELK) [%],%Inh (MERTK) [%],%Inh (MET) [%],%Inh (MINK) [%],%Inh (MKK7) [%],%Inh (MKNK1) [%],%Inh (MKNK2) [%],%Inh (MLCK) [%]
CC(=O)Nc1nc2cnc(Nc3cc(NC(=O)c4cccc(C5(C#N)CC5)c4Cl)ccc3C)nc2s1,12,25,0,17,8,0,10,16,0,0
Cl.Cl.NCC(NCc1ccc(-c2ccnc3[nH]ccc23)s1)c1ccccc1 (centres unmarked) [GSK1321565],43,4,64,74,0,51,0,2,65,6
CNC(=O)c1ccccc1Nc1nc(Nc2ccc(N3CCOCC3)cc2)ncc1Cl.Cl [GSK1576028],97.6,79,99.8,100,95,72,0,14,82,96.1
Cl.c1ccc(-c2ccc3c(Nc4ccc5[nH]ccc5c4)ccnc3c2)nc1 [GW440138],83,0,0,34,0,75,0,2,0,0
Cn1cc(-c2ccc3c(c2)CCN3C(=O)Cc2cccc(Cl)c2)c2c(N)ncnc21 [GSK2606590],99.8,0,0,79,45,0,28,21,23,6
c1ccc(Oc2ccc(Nc3ccnc4cc(-c5ccc(CNCCN6CCOCC6)o5)ccc34)cc2)nc1 [GW567145],100,0,0,9,0,37,0,0,19,10
COC(=O)Nc1nc2cc(Oc3ccc(NC(=O)Nc4cc(C(F)(F)F)ccc4F)cn3)ccc2[nH]1.Cl.Cl [GW681170],51,0,6,95.7,73,18,0,36,88,0
COc1cc(Nc2nccc(-c3c(-c4cccc(NC(=O)c5c(F)cccc5F)c4)nn4ncccc34)n2)cc(OC)c1OC [GSK327238],99.9,51,31,90.2,79,44,0,5,5,47
c1ccc(-c2cnc3nccnn23)cc1 [AH20685],0,0,0,0,0,0,0,2,11,9
Cc1cccc(NC(=O)Nc2ccc(Oc3ncnc4ccn(C)c34)cc2)c1,25,0,0,9,19,3,0,3,88,0
CN(C)S(=O)(=O)c1cc(-c2ccc3nccc(-c4cccc(S(N)(=O)=O)c4)c3c2)cnc1N [GSK1669921],56,0,0,33,0,19,0,0,4,0
Cc1cccc(Nc2nc(N[C@H]3CCNC3)ncc2C(N)=O)c1.Cl [GSK2197149],99.8,50,20,37,0,76,4,0,51,24
Cc1ccc(C)c(NC(=O)NC2CCN(c3ccnc(Nc4ccc(F)cc4)n3)C2)c1 (centres unmarked) [GSK1379720],50,0,0,21,0,0,0,0,0,22
COc1ccc(Nc2nccc(N3CCC(NC(=O)Nc4cccc(OC)c4)C3)n2)cc1 (centres unmarked) [GSK1379742],46,0,7,19,0,0,0,3,0,0
Nc1ncc(-c2ccc3nccc(-c4ccncc4)c3c2)cc1S(=O)(=O)N1CCOCC1 [GSK1627798],15,0,0,12,0,10,5,0,3,0
FC(F)(F)c1ccc(/C=C/c2cncnc2Nc2ccc3[nH]c(Cc4ccccc4)nc3c2)cc1 [GW709199],32,0,0,4,16,1,0,0,0,0

Structure (SMILES),%Inh (MEK5) [%],%Inh (MEK6) [%],%Inh (MELK) [%],%Inh (MERTK) [%],%Inh (MET) [%],%Inh (MINK) [%],%Inh (MKK7) [%],%Inh (MKNK1) [%],%Inh (MKNK2) [%],%Inh (MLCK) [%]
CN(C)Cc1ccc(-c2ccc3c(Nc4ccc(Oc5ccccn5)cc4)ccnc3c2)o1 [GW567148],100,0,0,38,12,36,0,0,38,0
COCCOCCOc1cc2ncc3c4ccc(C#N)cc4[nH]c3c2cc1OC,100,0,54,0,10,90.9,0,95.4,99.7,95.8
CCn1c(-c2nonc2N)nc2c(C#CC(C)(C)O)nc(OC[C@H](N)c3ccccc3)cc21 [GSK943949],0,0,63,21,0,5,0,5,0,34
CN1CCN(CCCNc2nccc(-c3c(-c4ccc(F)cc4)nn4cc(C(F)(F)F)ccc34)n2)CC1 [GW621581],25,0,0,26,0,17,0,0,1,4
COc1cc(Nc2nccc(N3CCC(NC(=O)Nc4cccc(C(C)=O)c4)C3)n2)cc(OC)c1OC (centres unmarked) [GSK1379753],99.6,0,0,23,12,0,0,9,62,0
Cl.c1ccc(-c2ccc3c(Nc4ccc5[nH]ncc5c4)ccnc3c2)nc1 [GW440137],89,0,15,0,0,43,0,5,18,15
Cc1occc1-c1ncc(OC[C@@H](N)Cc2c[nH]c3ccccc23)cc1-c1ccc2[nH]nc(C)c2c1.O=C(O)C(F)(F)F [GSK682037],76,13,50,66,45,97.2,17,0,0,39
NCCCC(NC(=O)c1cc(Br)c(-c2ccnc3[nH]ccc23)s1)c1ccccc1.O=C(O)C(F)(F)F.O=C(O)C(F)(F)F (centres unmarked) [GSK1287544],7,0,54,55,6,27,16,0,83,47
CSc1cccc2c(-c3ccncn3)c(-c3ccc(F)cc3)nn12 [GW514786],15,0,20,39,23,5,0,14,1,0
Cn1cc(-c2ccc3c(c2)CCN3C(=O)Cc2cccc(F)c2)c2c(N)ncnc21 [GSK2603358],99.9,0,9,49,61,0,32,2,21,16
O=C(Nc1ccccc1F)NC1CCN(c2ccnc(Nc3ccc(F)cc3)n2)CC1 [GSK1379800],13,0,15,0,0,0,17,0,0,0
COC(=O)Nc1nc2ccc(Oc3ccc(NC(=O)Nc4cc(C(F)(F)F)ccc4F)cc3)cc2n1C.Cl [GW692089],15,0,0,94.2,62,20,0,75,90.2,34
Cc1ccc(F)c(C(=O)Nc2cccc(-c3nn4ccccc4c3-c3ccnc(Nc4cccc(F)c4)n3)c2)c1F [GSK361061],95,18,12,75,58,17,10,21,0,5
Nc1n[nH]c2cnc(-c3ccccc3)cc12 [SB-642124],52,0,28,43,0,53,0,13,8,1
Fc1ccc(-c2ncn(C3CCNCC3)c2-c2ccnc(Oc3ccc(-c4ccccc4)cc3)n2)cc1 [SB-245391],17,29,27,0,50,30,11,0,10,0
COc1cccc(-c2ccc3c(NC(=O)C4CC4)n[nH]c3n2)c1 [SB-710903],61,0,0,38,28,76,0,32,21,47
